Measurements published in the supplement of paper PMC6555819.

test system: VDR homodimer (NR concentration 270 nM); assay: PBM binding z-score (relative to random genomic background probes); higher = stronger binding; sequences stand for … in GC…GCGATTGACAGCGTAGAATGAAGG
How it was run: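 On custom Agilent 4×180K arrays, double-stranded probes with 34-nt variable regions carried direct-repeat seeds, single-nucleotide variants, half-site ablations or random human genomic background. Ligand-free nuclear receptor dimers were applied for 1 h, and binding was read with antibodies against each partner (one per run). Binding z-scores come from regression-normalized fluorescence, with the random background probes as reference.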

Sequence | PBM binding z-score
TCATATAGGTGATACAGGTGAAAGTCGGCATCTA | 0.258
ACTAGTTGGTCAGCTGTGGTCACACACAATTCGG | 0.0683
GCTCGGAGGACAGGGTCAGAGCTTTGTCCGTAGA | 0.212
AATACAGGGTCACTAGCCCAGAGTAGGTACGAAT | 2.21
TAGCCTAGGGCATTGGGCCAGTATAGTACGCATC | -0.306
TCTGCTAGGTCAACGATGGTCATCTAATCTGCTA | -0.118
CCTCGGAGGACAACAGGAGGACAGAGCTGCCAGA | 0.157
TAACCTAGGTCATGGGCCAGTATACCACGCGAAC | 1.35
CGTCCATGGTCAGAGAGGTCAGTGAATGCCGAGT | 2.63
CCGAGTAGGTTATGGGGCATTTAGGCAACGGTGA | -0.135
TCTACCAGGCCAGAGGGTCACTCAAGAGGTACGG | 0.936
AGAACGAGGGCAATGAGTTGATAGCACGGGTGGC | 2.26
ACAGACAGGTGATGACGGTAACTCAGGCTATCAT | -0.266
GCTCGGAGGACAAGGTCAGCGCTTTGTCCGTAGA | 0.607
CAAATTAGGTCACAGAGGTCAAAGTCCGTGCGTA | 6.37
ACAGACAGGTGATGAAGGTAACCCAGGCTATCAT | -0.253
TTTTGTAGATCAGCAGGTTAAGAAAGCTGGCCAA | -0.168
CGTCCAAGGTCAGAGTGGTCAGTGAATGCCGAGT | 2.23
CGAACTAGGTCATTGCCAGGACAGTGAATAGTAA | 1.49
ACTAGTTGGTCTGCTGAGGTCACACACAATTCGG | 3.1

Sequence | PBM binding z-score
ATCGAAAGGTCGACGTGAGTATAGAGAAAGGGAA | 0.464
AATACAGGGTCATCGTAGGCCAAAGTACGCACAG | 3.98
GCTGCTTGGTCAGGTTGGTCAGCTAACGGGTACG | 0.00601
TCTTGTAGATCAACAGGACGTTAAGAAAGATCGA | -0.395
TATACAGGGTCCAAGGCCAGAGTACGAATGTCGA | 2.03
TCTTGTAGATCAAGCAAGTTAAGAAAGCCTGAGT | -0.186
GCTGCTAGGTCAGGTTGGTCAGCTACCGGGTACG | 0.476
CGTCCAAGGTCAATGCTAGGTCATTGAAAGCATT | 4.05
TCATATAGGTAAAACAGGTGAAAGTCGGCATCTA | -0.37
AGACTGAGGTTATTAAGATCAGGGAATTGCGGTC | 0.749
ATCGTAAGGTCGACGAGGTGAGTATACACCGTTT | 1.63
CGTCCTAGGTCAGAGAGGTCAGTGAATGCCGAGT | 3.9
CCTCGGAAGACAACAGGAGGTCAGAGCTGCCAGA | 1.28
TAACCTAGGTCAGATCGGGCCAGTATACGCTATA | 0.367
AATCAAAGTTCAGGACGAGGTAACGTAAAGCACG | 2.06
CCGACTGGGGCAGAAAGGTTATCATACCATCCGG | -0.196
CGAACTAGGTCATTGACAGGACAGTGCATAGTAA | 1.86
TATACAGGGGCAAAGGCCAGAGTACGAATGTCGA | 0.679
CGAACTAGGTCATTGACAGGACAGTGATTAGTAA | 1.52
AGAACGAGGTTACCAAAGATCAGGGAAACGCTTG | 0.242
